Data reported in PubChem BioAssay (NCATS).
Results filed as inconclusive are left out. A call without a number means that no potency is given here. The source made the active and inactive calls. Calls follow the shape of the dose curve; as a rule, active = well fitted cell-killing curve with a large enough effect; inconclusive = small, poorly fitted or top-dose-only effect; inactive = flat fitted curve, though single readings scatter.

Experiment: Cell Viability - LYMP2-007 (AID 979);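 also: cells exposed to compound for 24 h before reading; nearly all actives have a fitted effect of over 60% in size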
Conditions: LYMP2-007 lymphoblastoid cell viability; series mostly up to 92.2 µM
From the text: NIH Chemical Genomics Center [NCGC]
NIH Molecular Libraries Screening Centers Network [MLSCN]
National Institutes of Environmental Health Sciences [NIEHS]
National Toxicology Program [NTP]
We have developed a 1536-well cell-based assay for quantitative high throughput screening (qHTS) against a number of cell lines to determine in vitro cytotoxicity of small molecules. This particular assay uses a human lymphoblastoid cell line (LYMP2-007) purchased from Coriell Institute for Medical Research.
NCGC Assay Protocol Summary:
The CellTiter-Glo luminescent cell viability assay (Promega) is a homogeneous method to measure the number of viable cells in culture. The end point readout of this assay is based on quantitation of intracellular ATP, an indicator of metabolic activity, using the luciferase reaction. Luciferase catalyzes the oxidation of beetle Luciferin to oxyluciferin and light in the presence of ATP. The luminescent signal is proportional to amount of ATP present.
Using the CellTiter-Glo luminescent cell viability assay, the amount of cellular ATP was measured in the lymphoblastoid cell line with complete culture medium following compound treatment for 24 hours. The assay was performed in opaque white Kalypsys 1536-well plates. In the screen, tetraoctylammonium bromide was used as positive control. Library compounds were measured for their ability to cause acute toxicity in the cell line, as reflected by a decrease in intracellular ATP levels, in a concentration-dependent manner. […] AC50 values were determined from concentration-response data modeled with the standard Hill equation.
qHTS protocol for CellTiter Glo lymphoblastoid cellular assay
[Step] [Parameter] [Value] [Description]
1. Reagent; 5 uL; 2500 lymphoblastoid cells/well
2. Time; 5 hr; 37 C incubation
4. Controls; 23 nL; Tetraoctylammonium bromide 6.4pM to 92 uM
5. Time; 24 hr; 37 C incubation
6. Reagent; 5 uL; CellTiter Glo reagent
7. Time; 30 min; Room Temperature
8. Detection; Luminescence; Viewlux plate reader
Keywords: cell viability, cytotoxicity, lymphoblastoid cell line, luminescence, NTPHTS, NTPHTS_NCGC, NIEHS, DSSTox, MLSMR, MLSCN, NIH Roadmap, qHTS, NCGC

Row | Structure (SMILES) | Potency
1 | CNC(=O)c1ccccc1 | inactive
2 | CNc1ccccc1 | inactive
3 | CNC(=O)N(c1ccccc1)c1ccccc1 | inactive
4 | Cc1cccc(C)c1O | inactive
5 | C[C@@H]1O[C@@H](O[C@@H]2[C@@H](O)[C@H](OCCc3ccc(O)c(O)c3)O[C@H](CO[C@@H]3O[C@H](CO)[C@@H](O)[C@H](O)[C@H]3O)[C@H]2OC(=O)/C=C/c2ccc(O)c(O)c2)[C@H](O)[C@H](O)[C@H]1O | inactive
6 | O=C(O)c1ccc(Cl)c(Cl)c1 | inactive
7 | [O-]/[N+](=N\O)c1ccccc1 | inactive
8 | CCCCOCCOCCOCCCC | inactive
9 | NC(=O)c1ccccc1[N+](=O)[O-] | inactive
10 | Nc1ccc(F)cc1F | inactive
11 | BrC/C=C/CBr | inactive
12 | CC(C)=C1CCC(C)CC1=O (stereo not given) | inactive
13 | Cc1cc(C)cc(N)c1 | inactive
14 | CCOC(=O)OCC | inactive
15 | Cc1cc(C(=O)O)ccc1[N+](=O)[O-] | inactive
16 | O=C(O)c1cccc(Cl)c1Cl | inactive
17 | O=Cc1ccc(C(=O)O)cc1 | inactive
18 | O=C1OC(=O)c2cc([N+](=O)[O-])ccc21 | inactive
19 | CCCCCCO | inactive
20 | CC=O | inactive

Row | Structure (SMILES) | Potency
21 | CC(=O)c1ccccc1[N+](=O)[O-] | inactive
22 | CCOCCO | inactive
23 | Cc1cscn1 | inactive
24 | CC1CCC2CC1C2(C)C (stereo not given) | inactive
25 | CC(C)(O)CCC(C)(C)O | inactive
26 | Cc1ccc(Cl)cc1N | inactive
27 | Nc1cccc2c(=O)[nH][nH]c(=O)c12 | inactive
28 | Nc1c(Cl)cc(Cl)cc1Cl | inactive
29 | CC(=O)Nc1ccc(N)cc1 | inactive
30 | CN(C)c1cccc(O)c1 | inactive
31 | Cc1ccc(CO)cc1 | inactive
32 | CCOc1ccc(NC(C)=O)cc1N | inactive
33 | CC(=O)c1ccc([N+](=O)[O-])cc1 | inactive
34 | c1ccsc1 | inactive
35 | Cc1cc(C2(c3cc(C)c(O)cc3C)OS(=O)(=O)c3ccccc32)c(C)cc1O | inactive
36 | CC(C=O)Cc1ccc(C(C)(C)C)cc1 (stereo not given) | inactive
37 | Cc1cc([N+](=O)[O-])ccc1N | inactive
38 | CC(=O)CCc1ccccc1 | inactive
39 | Cc1cccc2cccnc12 | inactive
40 | CCCCC(CC)CO (stereo not given) | inactive
